Shown are actives, neighbours in structure and some others; about 12% of the full set was active somewhere.
BAZ2B block: inhibitors of human BAZ2B bromodomain. Q9UIF8. AlphaScreen BAZ2B-H3K14Ac peptide displacement. Potency, µM (top dose mostly 114 µM), most hits filed as inhibitors. actives 4.4% (n = 360,000). AID 504333; further: nearly all actives have a fitted effect of over 60% in size
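Multi-concentration screen (max 110 uM) measuring displacement of acetylated histone H3 peptide from BAZ2B by AlphaScreen, using 50 nM protein, 50 nM peptide and 10 ug/mL streptavidin donor plus Ni-chelate acceptor beads.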
HP1b binding inh: blocks HP1-beta chromodomain binding to methylated histone tails; AlphaScreen HP1-beta / biotin-H3K9me3 peptide binding; Potency, µM (top dose mostly 114 µM), hits mostly inhibitors; P83916; AID 540317; actives 0.56% (n = 390,000); further: nearly all actives have a fitted effect of over 70% in size
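Compound inhibition of the preformed complex between 50 nM HP1-beta and 50 nM biotinylated H3K9me3 peptide was read by AlphaScreen. Buffer was PBS pH 7.4 with 0.01% Tween-20. Incubations ran 30 min at room temperature, with 10 ug/mL donor/acceptor beads.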
G9a inh: blocks human histone lysine methyltransferase G9a | Potency, µM (top dose mostly 102 µM), actives largely listed as inhibitors | actives 8.8% (n = 350,000) | G9a H3K9 monomethylation, AlphaScreen, 2 h | Q96KQ7; further: nearly all actives have a fitted effect of over 75% in size
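Readings reflect AlphaScreen signal from monomethyl-H3K9 antibody detection. HMT at 20 nM; substrate b-H3K9 500 nM; cofactor SAM 20 uM; 2 h RT reaction; compounds tested as titrations in qHTS with 15 min preincubation.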
PI5P4Ka inh: inhibitors of human PI5P4K alpha; P48426; PI5P4Kalpha enzyme, ADP-Glo luminescence, 60 min; active compounds read low; max response, %; actives 1.2% (n = 330,000); AID 652105; active means max response of -50% or lower; inconclusive means between -30% and -50%; inactive means -30% or higher; further: value at the top dose of about 77 µM
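Single end-point luminescence (ADP-Glo) quantified ADP from PI5P4Kalpha turnover; ATP 5 microM final, 1 h at RT, 0.1% CHAPS and 0.28 mM EGTA in HEPES pH 7.4.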
PLK1 PBD block: PLK1 (human) polo-box domain binding inhibition | P53350 | actives 2.8% (n = 360,000) | AID 720504 | Potency, µM, usual class: inhibitors | Plk1 PBD binding of FITC phosphopeptide, fluorescence polarization; further: series mostly up to about 57 µM; nearly all actives have a fitted effect of over 65% in size
Target sequence (P53350 whole entry, looked up, the tested form may be a part): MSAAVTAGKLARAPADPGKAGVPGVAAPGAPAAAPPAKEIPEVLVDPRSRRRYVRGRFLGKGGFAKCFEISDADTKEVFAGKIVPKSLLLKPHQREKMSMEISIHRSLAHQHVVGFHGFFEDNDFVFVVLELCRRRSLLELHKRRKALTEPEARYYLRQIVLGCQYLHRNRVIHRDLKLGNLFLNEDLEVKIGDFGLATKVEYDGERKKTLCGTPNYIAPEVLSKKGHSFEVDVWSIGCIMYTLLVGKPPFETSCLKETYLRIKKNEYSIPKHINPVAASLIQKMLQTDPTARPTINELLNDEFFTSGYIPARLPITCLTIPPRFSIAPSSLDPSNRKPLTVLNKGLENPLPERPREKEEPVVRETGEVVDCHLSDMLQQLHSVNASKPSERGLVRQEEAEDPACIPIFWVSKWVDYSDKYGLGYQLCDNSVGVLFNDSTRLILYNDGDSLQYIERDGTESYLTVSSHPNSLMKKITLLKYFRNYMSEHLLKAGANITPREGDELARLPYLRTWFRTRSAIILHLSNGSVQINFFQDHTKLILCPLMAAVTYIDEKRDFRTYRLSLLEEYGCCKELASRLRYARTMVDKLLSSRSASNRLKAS
JMJD2A Tudor: blocks the human JMJD2A Tudor domain; Potency, µM (series often up to 114 µM), most hits filed as inhibitors; AlphaScreen JMJD2A-Tudor / H3K4me3 peptide binding; actives 4.4% (n = 390,000); O75164; further: nearly all actives have a fitted effect of over 50% in size
Each line names hits and unclear results; the compound was inactive in the other large screens. Unless noted, the call rests on the fitted dose curve; in most records, active means well fitted curve in the direction sought with a large enough effect; inconclusive means small, poorly fitted or top-dose-only effect, or another doubt; inactive means no such curve, though single readings can be large; an effect the other way counts as inactive or inconclusive.

COc1ccc(NS(=O)(=O)c2cccc(C(=O)NCc3ccccn3)c2)cc1	none
Cc1cc(S(=O)(=O)Nc2ccc3cn[nH]c3c2)c(C)cc1Cl	BAZ2B block inconclusive
O=C(NNC(=S)Nc1ccc(Br)cc1)c1ccc(N2CCOCC2)c([N+](=O)[O-])c1	HP1b binding inh inconclusive, G9a inh 11µM, PLK1 PBD block inconclusive, JMJD2A Tudor inconclusive
COC(=O)C(O)C1C(C)(C)C(OC(C)=O)C2CC3=C4CC(=O)OC(c5ccoc5)[C@]4(C)CCC3[C@@]1(C)C2=O (stereo partly specified)	none (no result: BAZ2B block, HP1b binding inh, PI5P4Ka inh, PLK1 PBD block, JMJD2A Tudor)
O=S1OCCN1c1ccccc1 (stereo unspecified)	PLK1 PBD block 34µM (no result: G9a inh)
COc1ccc(NC(=O)CSC2CCCCC2)cc1	none (no result: PI5P4Ka inh)
COCCNC(=O)c1ccc2c(=O)n(Cc3ccco3)c(SCC(=O)NC3CCCCC3)nc2c1	none (no result: G9a inh)
COc1ccc(C/C(C)=N/Nc2nc(C)cc(=O)[nH]2)cc1	G9a inh 40µM
CCOc1ccc(OCC(=O)c2c(O)c3ccccc3oc2=O)cc1	BAZ2B block 50.1µM, HP1b binding inh inconclusive, G9a inh 3.16µM, PLK1 PBD block inconclusive, JMJD2A Tudor 11.2µM
Cc1cccc(C(=O)OCc2cc(=O)oc3c(C)c(C)ccc23)c1O	G9a inh 39.8µM
S=C(Nc1ccccc1)Nc1ccccn1	none (no result: BAZ2B block, HP1b binding inh, G9a inh, JMJD2A Tudor)
O=C(O)C1CC=CCC1C(=O)Nc1cccc([N+](=O)[O-])c1 (stereo unspecified)	BAZ2B block 89µM, G9a inh inconclusive
COc1ccc(N2CCN(c3oc(COc4ccccc4Cl)nc3C#N)CC2)cc1	BAZ2B block 7.9µM, HP1b binding inh inconclusive, G9a inh 10µM, JMJD2A Tudor inconclusive (no result: PI5P4Ka inh)
CC(NC(=O)C1CCN(C(=O)c2ccc(F)cc2)CC1)c1ccc(S(N)(=O)=O)cc1 (stereo unspecified)	none (no result: BAZ2B block, G9a inh)
COc1ccccc1CCC(=O)Nc1ccc(S(=O)(=O)Nc2cc(C)nc(C)n2)cc1	G9a inh 50.1µM
CCn1c(Sc2nc(C)nc3scc(-c4cccs4)c23)n[nH]c1=O	G9a inh 45µM
CCCOC(=O)c1c(NC(=O)C2CCCO2)sc(C(=O)OC)c1C (stereo unspecified)	HP1b binding inh inconclusive, G9a inh 3.55µM, PLK1 PBD block 9.47µM, JMJD2A Tudor inconclusive
CCOc1ccc(/C=C(\C#N)C(=O)c2c(C)[nH]c3ccccc23)cc1OC	BAZ2B block inconclusive, G9a inh inconclusive, JMJD2A Tudor inconclusive
Fc1cccc(C2NN=C(c3ccccc3)S2)c1 (stereo unspecified)	G9a inh inconclusive, PLK1 PBD block inconclusive
O=C(NCc1ccccc1Br)c1cnc2sc(N3CCCCCC3)nn2c1=O	none (no result: PI5P4Ka inh, PLK1 PBD block)
O=C1C=C(c2ccccc2)CC(c2cccs2)C1n1cnc([N+](=O)[O-])c1 (stereo unspecified)	HP1b binding inh inconclusive, G9a inh 44.7µM, PI5P4Ka inh inconclusive
O=C(CSc1nc2ncc(Cl)cc2[nH]1)c1c[nH]c2ccccc12	none (no result: G9a inh)
Cc1cc(C(=O)CSc2nnc(N)s2)c(C)n1Cc1ccco1	G9a inh 40µM
CCOc1ccc(NC(=O)Cn2cc(C(=O)c3ccccc3)c(=O)c3cc4c(cc32)OCCO4)cc1	none (no result: PI5P4Ka inh, PLK1 PBD block)
COc1cccc(CNC(=O)N2CCN(c3ccccc3)CC2)c1	none
Cn1c(=O)c2[nH]c(CN3CCN(Cc4ccccc4)CC3)nc2n(C)c1=O	G9a inh inconclusive, JMJD2A Tudor 8.91µM
CCCCCC/C=C/c1ccc(OC)c(C2C3C=CCC(C)C3C(=O)N2Cc2ccccc2)c1 (stereo unspecified)	none (no result: BAZ2B block, G9a inh, PI5P4Ka inh, PLK1 PBD block)
Cc1cc(OCC(=O)Nc2ccccc2C(N)=O)c2c(C)cc(=O)oc2c1	none
Cc1ccc(-n2ncc(C(=O)NCC3CCN(C4CCCC4)C3)c2C2CCN(C(=O)OC(C)(C)C)CC2)cc1 (stereo unspecified)	BAZ2B block inconclusive, G9a inh 70.8µM
COc1ccc(N2CCCC2)c(NC(=O)COc2ccccc2)c1	BAZ2B block inconclusive, HP1b binding inh inconclusive, G9a inh 39.8µM, JMJD2A Tudor inconclusive
Cc1cc(NC(=O)CCC(=O)N(c2ccccc2C)C(C(=O)NC2CCCC2)c2ccccc2)no1 (stereo unspecified)	none
O=C(NNc1ccccc1F)C1CCC1	G9a inh 50µM
COc1cccc(C2NC(CCSC)(C(=O)O)C3C(=O)N(C(C)C)C(=O)C23)c1O (stereo unspecified)	BAZ2B block 39.8µM, G9a inh inconclusive
Oc1ccc(O)cc1	G9a inh 6µM (no result: BAZ2B block, HP1b binding inh, PI5P4Ka inh, PLK1 PBD block, JMJD2A Tudor)
S=c1[nH]nc(CCc2nc3ccccc3[nH]2)n1-c1ccccc1	G9a inh inconclusive
CCOc1cccc(Cc2c[nH]c(=O)[nH]c2=O)c1	none (no result: BAZ2B block, HP1b binding inh, G9a inh, JMJD2A Tudor)
C=CCn1c(CNc2ccc(C)cc2)nnc1SCC(=O)N/N=C/c1ccc(O)cc1O	BAZ2B block inconclusive
CC(=O)Nc1ccc(SCC(Cc2ccccc2)N2CCN(CCc3ccccc3)CCC2=O)cc1 (stereo unspecified)	JMJD2A Tudor inconclusive (no result: BAZ2B block, G9a inh, PI5P4Ka inh, PLK1 PBD block)
CC(=O)c1cccc(NC(=S)NC(=O)Cc2ccc(Cl)cc2)c1	none
COc1cc(OC)nc(Oc2ccccc2/C=N/O)n1	JMJD2A Tudor 44.7µM (no result: BAZ2B block, G9a inh)
O=C(NCc1ccc(F)cc1)c1noc2c1CCCC2	none (no result: G9a inh, PI5P4Ka inh)
CN1c2ccc(Cl)cc2-c2nc(SCC(=O)NCc3ccccc3)ncc2S1(=O)=O	none (no result: PI5P4Ka inh, PLK1 PBD block)
CCN(CC)C(=O)c1sc2c(c1C)c(=O)n(-c1ccc(C)c(C)c1)c(=O)n2CC(=O)Nc1ccc(F)cc1	none (no result: PI5P4Ka inh, PLK1 PBD block)
CCOC(=O)c1c(-c2ccccc2)csc1NC(=S)N(CC)CC	G9a inh 22µM
CCc1sc(C(=O)N(CCCOC)c2c(N)n(CC(C)C)c(=O)[nH]c2=O)cc1C	G9a inh 0.794µM
Cc1cc(O)c(C(=O)Nc2cccc(Cl)c2)c(=O)n1C	G9a inh 50.1µM
Cc1cc(=O)n2c3c(sc2n1)C(=O)N(Cc1ccccc1)C3=O	G9a inh 6.31µM (no result: HP1b binding inh, PI5P4Ka inh, PLK1 PBD block, JMJD2A Tudor)
S=C(Nc1ccc(Oc2ccccc2)cc1)NC1CCCCCC1	G9a inh 44.7µM
COc1ccc(CCNC(=O)CCCc2nnc3n(C)c(=O)c4sccc4n23)cc1OC	BAZ2B block inconclusive, G9a inh 22µM
Cc1ccn(CCC(=O)NC2CCCc3c2cnn3-c2cccc(C)c2C)n1 (stereo unspecified)	PLK1 PBD block 29.9µM, JMJD2A Tudor inconclusive
Cc1ccc(C(NC(=O)N2CCN(C)CC2)C(Cl)Cl)cc1F (stereo unspecified)	G9a inh inconclusive
O=C1C(=O)N(CCOCCO)C(c2ccccn2)/C1=C(\O)c1ccccc1 (stereo unspecified)	BAZ2B block inconclusive, G9a inh 18µM, JMJD2A Tudor inconclusive
CC(C)(C)c1ccc(NC(=O)COC(=O)C2CCCC2)cc1	none
CC(C)(C)C1CCC2(CC1)SCC(=O)N2c1ccccc1 (stereo unspecified)	none (no result: PI5P4Ka inh)
Cc1cc(C)c(Cn2c3ccccc3c3cnn(CC(=O)NCCc4ccccc4)c(=O)c32)c(C)c1	none (no result: PI5P4Ka inh, PLK1 PBD block)
